From the supplement of paper PMC6555819

Legend:
Experiment in all cases: PBM binding z-score (relative to random genomic background probes); higher = stronger binding; sequences stand for … in GC…GCGATTGACAGCGTAGAATGAAGG
[1] = system: RARb homodimer (NR concentration 270 nM)
Method in brief: (§1)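 Custom Agilent 4×180K protein-binding microarrays carried double-stranded probes. Their 34-nt variable regions held direct-repeat seeds, single-nucleotide variants, half-site ablations and random human genomic background sequences. Arrays were incubated 1 h with ligand-free nuclear receptor dimers in PBS pH 7.4, 2% milk, 0.02% Triton X-100, 1 mM DTT, 0.2 mg/mL BSA and 0.4 mg/ml salmon testes DNA. Antibodies against each partner (one per run) detected binding, and scanned fluorescence was regression-normalized. Binding z-scores use random background probes as reference.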

[2] = system: RARg:RXRa (NR concentration 270 nM, RXRa partner concentration 90 nM)
Method in brief: as §1

[3] = system: RARg homodimer (NR concentration 270 nM)
Method in brief: as §1

[4] = system: RXRa DBDmut IVT, anti-RXR (DBD mutation: RXRa K156A/R161A, NR concentration 90 nM)
Method in brief: as §1

[5] = system: RXRa homodimer (NR concentration 180 nM)
Method in brief: as §1

[6] = system: THRa:RXRa (NR concentration 90 nM, RXRa partner concentration 90 nM)
Method in brief: as §1

[7] = system: THRa homodimer (NR concentration 90 nM)
Method in brief: as §1

[8] = system: VDR homodimer (NR concentration 270 nM)
Method in brief: as §1

Row | Sequence | PBM binding z-score [1] | PBM binding z-score [2] | PBM binding z-score [3] | PBM binding z-score [4] | PBM binding z-score [5] | PBM binding z-score [6] | PBM binding z-score [7] | PBM binding z-score [8]
1 | CTCGAAAGGTCGGTTGAGGTGAGTAAACGGATAA | 2.42 | 2.86 | 2.8 | 0.85 | 2.46 | 4.97 | 1.19 | 0.238
2 | TAGCCTAGGTCATTGGACCAGTATAGTACGCATC | 2.73 | 3.97 | 4.37 | 1.43 | 3.1 | 2.85 | 0.854 | 1.54
3 | CCTAGTAGGTTACGAGGGGGCATTCAGTGCGAAT | 2.39 | 3.44 | 2.96 | 1.47 | 2.43 | 3.91 | 0.978 | 3.98
4 | TCGAGTAGGTTACGAGGGCATTCAGGGATGAAGA | 1.43 | 1.55 | 1.13 | 0.248 | 1.58 | 3.1 | 0.0603 | 1.27
5 | CGAACTCGGTCAAAGGACAGTGAAAGGCGACGTA | 1.9 | 2.15 | 2.76 | 0.447 | 0.907 | 0.713 | -0.276 | -0.121
6 | CAAACTAGGTCAAAGGTCAAAATCGAGCCAACCA | 5.03 | 8.72 | 7.08 | 3.07 | 10.1 | 4.95 | 1.51 | 2.94
7 | ATATGTAGATTAGGGTCATTCAGAAAGTAGGGAA | 3.09 | 3.47 | 2.29 | 2.09 | 4.53 | 3.9 | 2.95 | 3.14
8 | TCGAGTAGGTTACGGGGGCATACAGGGATGAAGA | 2.05 | 3.68 | 2.84 | 1.44 | 3.07 | 3.53 | 1.18 | 2.83
9 | CGACCTAGGTCAAAGGACAGTGAAAGGCGACGTA | 3.13 | 4.74 | 5.05 | 1.69 | 4 | 2.86 | 0.639 | 0.41
10 | CGAACTAGGTCACCACGACAGTGAAGAGGTTGGA | 3.15 | 4.59 | 5.39 | 1.66 | 3.31 | 3.02 | 1.16 | 0.592
11 | AGAATGAGGTTACACGTAGATCAGGGAAGAAAGT | 1.16 | 2.34 | 1.89 | 1.23 | 2.3 | 2.75 | 1.12 | 0.772
12 | ATCGAAAGGTCGACGAGTTGAGTATACACCGTTT | 2.63 | 3.88 | 4.05 | 1.46 | 4.2 | 2.24 | -0.136 | 2.1
13 | CGTCAAAGTTCAAGGTAATGTAACAGAAAGCAGC | 4.04 | 5.25 | 6.13 | 4.23 | 4.26 | 2.88 | 0.964 | 3.14
